About 2,000 (36%) of roughly 5,500 compounds were called active. Not shown: some 18% with an inconclusive outcome. No stated cut-off is given here; in the data, active means normalized growth mostly below about 0.91 (no sharp cut-off); inconclusive means no clear call, values can overlap the other calls; inactive means mostly above about 0.92. The list shows a part of the results.
Experiment: chemical genetic growth profiling, strain panel (AID 1159580);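 further: tested at 20 µM; growth read once vehicle control cultures reached saturation at 30 °C; 1 = growth at the plate median or of vehicle wells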
Details: S. cerevisiae deletion strains, growth OD
[1] = locus YHR030C, strain SLT2, stronger effect = lower value
[2] = locus YHR079C, strain IRE1, stronger effect = lower value
[3] = locus YJL095W, strain BCK1, stronger effect = lower value
[4] = locus YJR066W, strain TOR1, stronger effect = lower value
[5] = locus YLR113W, strain HOG1, stronger effect = lower value
[6] = locus YNL183C, strain NPR1, stronger effect = lower value
[7] = locus YOR231W, strain MKK1, stronger effect = lower value
[8] = locus YPL256C, strain CLN2, stronger effect = lower value
[9] = locus YAL040C, strain CLN3, stronger effect = lower value
[10] = locus YCL061C, strain MRC1 (second series), stronger effect = lower value
[11] = locus YDR150W, strain NUM1, stronger effect = lower value
[12] = locus YDR363W, strain ESC2, stronger effect = lower value
[13] = locus YER002W, strain NOP16, stronger effect = lower value
[14] = locus YGR078C, strain PAC10, stronger effect = lower value
[15] = locus YJR075W, strain HOC1, stronger effect = lower value
[16] = locus YNL128W, strain TEP1, stronger effect = lower value
[17] = locus YNL153C, strain GIM3, stronger effect = lower value
[18] = locus YNL175C, strain NOP13, stronger effect = lower value
[19] = locus YNL197C, strain WHI3, stronger effect = lower value
[20] = locus YNL224C, strain SQS1, stronger effect = lower value
[21] = locus YOR083W, strain WHI5 (second series), stronger effect = lower value
[22] = locus YPL055C, strain LGE1, stronger effect = lower value
[23] = locus YPL241C, strain CIN2, stronger effect = lower value
[24] = locus YMR263W, strain SAP30, stronger effect = lower value
[25] = locus YGR229C, strain SMI1, stronger effect = lower value
[26] = locus YNL322C, strain KRE1, stronger effect = lower value
[27] = locus YMR307W, strain GAS1, stronger effect = lower value

Measured: normalized growth

COC(=O)C(OC(C)=O)[C@H]1C(C)(C)C(OC(C)=O)[C@@H]2CC3=C4CC(=O)O[C@@H](c5ccoc5)[C@]4(C)CCC3[C@@]1(C)C2=O (some centres not stated)
inactive: [1] 0.961 | [2] 0.967 | [3] 0.979 | [4] 0.917 | [5] 0.99 | [6] 0.932 | [7] 0.989 | [8] 0.951

CN(N=O)c1cc(O)ccc1O
inactive: [9] 0.98 | [10] 0.99 | [11] 1 | [12] 0.975 | [13] 1 | [14] 0.988 | [15] 0.989 | [16] 0.993 | [17] 1.02 | [18] 0.983 | [19] 1.01 | [20] 0.991 | [21] 0.991 | [22] 0.972 | [23] 0.987

CN(N=O)c1ccc(O)c(O)c1
active: [11] 0.934
inactive: locus YAL013W, strain DEP1, stronger effect = lower value 0.957 | [9] 0.997 | [10] 0.946 | [12] 0.928 | [13] 0.974 | [14] 0.972 | [15] 0.93 | [24] 0.998 | [18] 0.976 | [19] 0.964 | [20] 0.994 | [21] 0.98 | [22] 0.993

CCC(NC(C)C)C(O)c1ccc(O)c(O)c1 (configuration not stated)
inactive: [9] 1 | [10] 0.992 | [12] 1.02 | [13] 1.01 | [14] 1.02 | [25] 0.976 | [1] 1.01 | [2] 0.97 | [3] 0.982 | [4] 0.954 | [5] 0.99 | [24] 1.02 | [17] 1 | [18] 1.02 | [6] 0.923 | [19] 1.02 | [20] 1.01 | [26] 0.992 | [21] 1.03 | [7] 0.982 | [23] 0.991 | [8] 0.96

CC(C)C[C@H](NC(=O)[C@H](O)[C@H](N)Cc1ccccc1)C(=O)O
inactive: [9] 0.978 | [10] 1 | [12] 1.03 | [13] 1.03 | [25] 1 | [24] 0.994 | [27] 0.986 | [16] 0.981 | [17] 0.986 | [18] 0.999 | [19] 1 | [20] 0.99 | [21] 1.03

CC(C)C[C@H](NC(=O)[C@@H](O)[C@H](N)Cc1ccccc1)C(=O)O
inactive: [9] 1.05 | [10] 1.01 | [11] 1.03 | [12] 0.994 | [13] 1.02 | [14] 0.998 | [17] 1.03 | [18] 0.997 | [19] 0.996 | [20] 1.01 | [21] 0.989 | [22] 1.02

CC(C)CC(NC(=O)C(Cc1ccccc1)NC(=O)CNC(=O)CNC(=O)C(N)Cc1ccc(O)cc1)C(=O)O (configuration not stated)
active: locus YLR039C, strain RIC1, stronger effect = lower value 1.38 [resistant] | locus YLR262C, strain YPT6, stronger effect = lower value 1.46 [resistant]
inactive: locus YBR021W, strain FUR4, stronger effect = lower value 0.858 | locus YBR229C, strain ROT2, stronger effect = lower value 0.95 | locus YCL029C, strain bik1, stronger effect = lower value 0.979 | locus YDL035C, strain GPR1, stronger effect = lower value 0.956 | locus YDL074C, strain BRE1, stronger effect = lower value 1.01 | locus YDL101C, strain DUN1, stronger effect = lower value 1.02 | locus YDL185W, strain tfp1, stronger effect = lower value 0.973 | locus YDL192W, strain arf1, stronger effect = lower value 0.995 | locus YDR101C, strain arx1, stronger effect = lower value 0.976 | [11] 0.989 | locus YDR162C, strain NBP2, stronger effect = lower value 0.951 | locus YDR318W, strain mcm21, stronger effect = lower value 0.991 | locus YDR388W, stronger effect = lower value 0.978 | locus YDR502C, strain sam2, stronger effect = lower value 1.01 | locus YEL061C, strain CIN8, stronger effect = lower value 0.987 | locus YER110C, stronger effect = lower value 0.988 | locus YER155C, strain BEM2, stronger effect = lower value 1.01 | locus YER167W, strain BCK2, stronger effect = lower value 0.989 | locus YGL078C, strain dbp3, stronger effect = lower value 0.999 | locus YGL086W, strain mad1, stronger effect = lower value 1 | locus YGL248W, strain PDE1, stronger effect = lower value 1 | locus YGR135W, strain pre9, stronger effect = lower value 0.96 | [25] 0.963 | locus YGR252W, strain gcn5, stronger effect = lower value 1.07 | [1] 0.984 | locus YHR079C, strain IRE1 (second series), stronger effect = lower value 0.996 | locus YHR094C, strain hxt1, stronger effect = lower value 0.982 | locus YHR129C, strain ARP1, stronger effect = lower value 0.998 | locus YHR200W, strain rpn10, stronger effect = lower value 0.994 | locus YIL066C, strain RNR3, stronger effect = lower value 0.948 | locus YIL073C, strain SPO22, stronger effect = lower value 1.28 | locus YIL125W, strain kgd1, stronger effect = lower value 0.993 | locus YIR030C, strain dcg1, stronger effect = lower value 1 | [3] 1.06 | locus YJL134W, strain LCB3, stronger effect = lower value 0.987 | locus YJL168C, strain set2, stronger effect = lower value 1.01 | locus YJL187C, strain SWE1 (second series), stronger effect = lower value 1.03 | locus YJR043C, strain POL32, stronger effect = lower value 0.976 | locus YKL009W, strain mrt4, stronger effect = lower value 1.01 | locus YKL068W, stronger effect = lower value 0.989 | locus YKL085W, strain MDH1 (second series), stronger effect = lower value 0.99 | locus YKL085W, strain MDH1, stronger effect = lower value 0.99 | locus YKL190W, strain CNB1, stronger effect = lower value 1 | locus YKR001C, strain vps1, stronger effect = lower value 1.01 | locus YLR058C, strain SHM2, stronger effect = lower value 0.981 | locus YLR102C, strain apc9, stronger effect = lower value 0.994 | locus YLR268W, strain sec22, stronger effect = lower value 1.01 | locus YLR330W, strain CHS5, stronger effect = lower value 0.986 | locus YLR342W, strain FKS1 (second series), stronger effect = lower value 0.889 | locus YLR371W, strain rom2, stronger effect = lower value 0.988 | locus YLR418C, strain cdc73, stronger effect = lower value 1 | locus YML016C, strain PPZ1, stronger effect = lower value 0.975 | locus YML032C, strain rad52, stronger effect = lower value 0.97 | locus YML124C, strain tub3, stronger effect = lower value 0.998 | locus YMR078C, strain ctf18, stronger effect = lower value 0.986 | locus YMR223W, strain ubp8, stronger effect = lower value 0.988 | [27] 1.01 | locus YNL067W, strain RPL9B, stronger effect = lower value 1.05 | [16] 0.969 | locus YNL233W, strain BNI4, stronger effect = lower value 1.04 | locus YNL250W, strain rad50, stronger effect = lower value 0.981 | locus YNL271C, strain bni1, stronger effect = lower value 0.988 | locus YNL298W, strain CLA4, stronger effect = lower value 0.979 | locus YNL307C, strain MCK1, stronger effect = lower value 0.987 | [26] 0.997 | locus YNR052C, strain pop2, stronger effect = lower value 0.981 | locus YOL012C, strain htz1 0.972 | locus YOL147C, strain pex11, stronger effect = lower value 0.993 | locus YOR061W, strain CKA2, stronger effect = lower value 0.961 | locus YOR069W, strain VPS5, stronger effect = lower value 0.99 | locus YOR136W, strain idh2, stronger effect = lower value 1.02 | locus YOR144C, strain elg1, stronger effect = lower value 0.995 | locus YOR184W, strain ser1, stronger effect = lower value 0.996 | locus YOR316C, strain cot1, stronger effect = lower value 0.989 | [22] 0.988 | [23] 0.985 | locus YPR119W, strain clb2, stronger effect = lower value 0.992 | locus YPR141C, strain kar3, stronger effect = lower value 0.991 | locus YPR163C, strain tif3, stronger effect = lower value 0.979 | locus YPR167C, strain met16, stronger effect = lower value 0.997 | strain wtn01, stronger effect = lower value 0.987
